Source: PubChem
APOBEC3G inh: inhibitors of human APOBEC3G DNA deaminase; AID 493012; actives 0.28% (n = 330,000); recombinant A3G, ssDNA deamination FAM/TAMRA fluorescence; inhibition, % at 20 µM;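 active means inhibition of at least 40% at 20 µM, with no more than 30% in the related APOBEC3A deaminase screen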
VLA-4 inh: inhibition in a human VLA-4 binding assay; VLA-4 expressing cells, ligand binding flow cytometry; inhibition, % (about 7 µM as worked out from the volumes in the protocol); actives 0.2% (n = 330,000); AID 2557; in the data active means inhibition above about 50%
GRK2 inh: blocks RNA aptamer binding to human GRK2. P25098. bead flow cytometry, FAM-aptamer displacement from GRK2. inhibition of aptamer binding, % at 10 µM. actives 0.59% (n = 330,000);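 active means inhibition of aptamer binding above 40%, roughly 3 SD of noise, on plates passing a quality check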;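 further: median bead fluorescence of bound FAM aptamer so fluorescent compounds give negative values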
Target sequence (P25098 whole entry, looked up): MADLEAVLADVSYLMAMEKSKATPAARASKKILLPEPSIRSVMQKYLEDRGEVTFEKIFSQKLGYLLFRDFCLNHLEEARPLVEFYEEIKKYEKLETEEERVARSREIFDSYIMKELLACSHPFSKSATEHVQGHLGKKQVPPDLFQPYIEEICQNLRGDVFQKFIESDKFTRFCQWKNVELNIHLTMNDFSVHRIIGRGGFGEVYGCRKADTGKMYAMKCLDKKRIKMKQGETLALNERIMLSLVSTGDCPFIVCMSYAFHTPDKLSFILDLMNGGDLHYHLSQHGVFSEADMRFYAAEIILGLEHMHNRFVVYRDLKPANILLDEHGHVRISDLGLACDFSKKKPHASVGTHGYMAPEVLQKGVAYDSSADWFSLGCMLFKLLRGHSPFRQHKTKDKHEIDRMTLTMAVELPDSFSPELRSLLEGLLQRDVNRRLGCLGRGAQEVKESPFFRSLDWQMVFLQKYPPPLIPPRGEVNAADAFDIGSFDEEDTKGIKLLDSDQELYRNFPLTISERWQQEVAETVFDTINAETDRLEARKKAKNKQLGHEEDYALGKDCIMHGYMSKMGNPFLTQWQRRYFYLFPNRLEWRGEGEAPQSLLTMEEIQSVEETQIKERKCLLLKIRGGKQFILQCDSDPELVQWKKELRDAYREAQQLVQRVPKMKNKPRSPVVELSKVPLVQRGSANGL
APOBEC3A inh: inhibitors of human APOBEC3A DNA deaminase | actives 0.41% (n = 330,000) | inhibition, % at 20 µM | P31941 | recombinant A3A, FAM/TAMRA ssDNA deamination fluorescence;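 active means at least 40% inhibition at 20 µM here, with at most 30% in a related deaminase screen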
GRK2 inh confirm: human GRK2 inhibition confirmation, cherry pick 1; shares compounds with GRK2 inh; aptamer displacement, % at 10 µM; bead-bound GRK2, FAM-aptamer displacement, flow cytometry; actives 4% (n = 2,000);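 active means aptamer displacement above 40%, near three times the noise of non-fluorescent compounds, on plates passing quality checks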;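 further: negative values mostly reflect intrinsic compound fluorescence rather than true enhancement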
Aptamer quench SP: aptamer fluorescence quenching in GRK2 counter-screen; shares compounds with GRK2 inh; Carboxyfluorescein RNA aptamer on beads, flow cytometry quenching; hits give low values; fluorescence response (% of DMSO), % at 10 µM; 2,000 tested, under 10 active; AID 504580;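 active means compounds that quench the bead-bound fluorescent RNA probe, cutting fluorescence to under half of the solvent control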;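 further: counterscreen run without GRK2 so only probe quenching by compound is measured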
GRK2 CP2: human GRK2 inhibition confirmation, cherry pick 2 | bead-bound GRK2, FAM-aptamer displacement, flow cytometry | 360 tested, under 10 active | shares compounds with GRK2 inh | inhibition of aptamer binding, % at 10 µM | AID 504782;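 active means inhibition of aptamer binding above 40%, about triple the noise seen with nonglowing compounds, on plates passing quality control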;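 further: negative values mostly come from compounds that fluoresce themselves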
FAM quench SP: aptamer fluorescence quenching in GRK2 counter-screen. shares compounds with GRK2 inh. carboxyfluorescein RNA aptamer beads, flow cytometry quenching; hits give low values. fluorescence response vs DMSO, % at 10 µM. 360 tested, under 10 active. AID 588494;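 active means response vs DMSO under 50%, meaning signal dropped by over half, treated as fluorescence quencher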;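 further: labelled aptamer on streptavidin beads without GRK2 as a quench counter-screen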
Of the large screens only hits and unclear results are named; the others gave an inactive call (follow-up assays come after a bar, where shown). Sampled rows, rich in hits. Any-hit rate of the full collection: about 1.4%.

COc1ccc([C@@H]2CC(=O)c3c(O)cc(O[C@@H]4O[C@H](CO[C@@H]5O[C@@H](C)[C@H](O)[C@@H](O)[C@H]5O)[C@@H](O)[C@H](O)[C@H]4O)cc3O2)cc1O	GRK2 inh 56 | GRK2 inh confirm inactive | Aptamer quench SP inactive
CN1CCN(S(=O)(=O)c2cccc(C(=O)N(Cc3nnc(-c4ccc(Cl)cc4)o3)C3CC3)c2)CC1	none
Cc1ccc(NC(=O)C2CCN(S(=O)(=O)c3ccc4c(c3)NC(=O)C(C)S4)CC2)c(Cl)c1 (stereo not drawn)	none
CCOc1ncccc1C(=O)OCC(=O)Nc1ccc2c(c1)CCC2	none | GRK2 inh confirm inactive | Aptamer quench SP inactive
COc1ccc2[nH]c(=O)c(CN(C(=O)c3cccnc3)c3cc(C)ccc3C)cc2c1	none
CCOC(=O)c1ccccc1NC(=O)COC(=O)c1ccccc1C(=O)N(C)c1ccccc1	GRK2 inh 44 | GRK2 inh confirm inactive | Aptamer quench SP inactive
CN(C(=O)c1ccc(NC(=O)Cc2ccc(NC(=O)C3CCN(C(=O)C4CCC4)CC3)cc2)cc1)C1CC1	GRK2 inh 69.0 | GRK2 inh confirm inactive | Aptamer quench SP inactive
CC(C)CCNC(=O)c1ccc(-n2cnc3cccnc32)cc1	GRK2 inh 45 | GRK2 inh confirm inactive | Aptamer quench SP inactive
O=C(Cn1nnc(-c2ccccc2)n1)NCC(=O)Nc1ccc(F)c(F)c1F	none | GRK2 inh confirm inactive | Aptamer quench SP inactive
COc1cc2sc3cc(NCC[C@@H]4CCCN4C)ccc3c(=O)c2cc1OC	GRK2 inh 77 | GRK2 CP2 inactive | FAM quench SP inactive
Cc1cnc(NC(=O)Cc2c[nH]c3ccccc23)s1	GRK2 inh 51 | GRK2 inh confirm inactive | Aptamer quench SP inactive
COc1ccc2[nH]c3c(c2c1)CCN1C(=O)C(CC(=O)NCC24CC5CC(CC(C5)C2)C4)C[C@H](C(=O)N2CCCCC2)[C@@]31C (stereo partly drawn)	none (no result: VLA-4 inh)
Cc1nc(N2CCN(C(=O)c3ccco3)CC2)c2c3c(sc2n1)CCCC3	none | GRK2 inh confirm inactive | Aptamer quench SP inactive
COc1nc(NCc2ccco2)nc(N2CCC(C)CC2)n1	none
O=C(NN=Cc1c(O)ccc2ccccc12)c1ccc2c(c1)OCO2	none
CCN(C(=O)c1cccc(Br)c1)C1CCS(=O)(=O)C1 (stereo not drawn)	none
Cc1ccc2nc(SCC(=O)Nc3ccc4c(c3)OCCO4)[nH]c2c1	none | GRK2 CP2 inactive | FAM quench SP inactive
COc1ccccc1C(=O)N/C(=C\c1cn(C)c2ccccc12)C(=O)N1CCOCC1	none
Cc1ccc(-c2ccc(CCC(=O)O)n2CC(=O)O)cc1	GRK2 inh 89 | GRK2 inh confirm inactive | Aptamer quench SP inactive
Cc1cc(C)c2c(=O)n(CC(=O)Nc3ccc(Br)c(C)c3)sc2n1	none (no result: APOBEC3G inh, APOBEC3A inh)
Cc1cccc(NC(=O)CSc2nnc3ccc(-c4ccccn4)nn23)c1	none
CCNC(=S)NNC(=O)c1csc2c1CCC(C)C2 (stereo not drawn)	none
O=C(CSc1ncccc1-c1nc2ccccc2[nH]1)Nc1ccc2c(c1)OCCO2	none
COc1cc(Cl)c(C)cc1NC(=O)CC1SC(N2CCOCC2)=NC1=O (stereo not drawn)	none
Cc1nc2cc(-c3ccc(Cl)cc3)nn2c(NCCN(C)C)c1C	none
CC(=O)Oc1ccc(-c2cccc(C(=O)O)c2)cc1	none
COc1cccc(N=C2CC(C)(C)CC(=O)/C2=C(/O)c2ccccc2)c1	GRK2 inh 95 | GRK2 inh confirm inactive | Aptamer quench SP inactive
COc1ccc(-c2c(C)oc3cc(O)cc(O)c3c2=O)cc1OC	GRK2 inh 50 | GRK2 inh confirm inactive | Aptamer quench SP inactive
COC(=O)c1cc(-c2ccc(Br)cc2)n[nH]1	GRK2 inh 54.0 | GRK2 inh confirm inactive | Aptamer quench SP inactive
COc1ccc(C)cc1NC(=O)c1ccc2c(c1)C(=O)N(Cc1ccncc1)C2=O	GRK2 inh 79 | GRK2 inh confirm inactive | Aptamer quench SP inactive
CC(C)(C)C1CCc2c(C(=O)NNC(=O)CCCC(=O)O)csc2C1 (stereo not drawn)	GRK2 inh 97 | GRK2 inh confirm inactive | Aptamer quench SP inactive
COc1ccc(Cl)cc1C(=O)O/N=C(\N)c1ccccn1	none
Cc1ccc(NC(=O)Cn2c(=O)cnc3ccccc32)cc1S(=O)(=O)N1CCOCC1	none
Cc1cc(C(=O)Nc2nncs2)oc1C	GRK2 inh 90 | GRK2 inh confirm inactive | Aptamer quench SP inactive
CCOc1ccc(-n2c(N)c(C(=O)N3CCN(C)CC3)sc2=S)cc1	none
O=C(O)c1cnc(-c2ccccc2)nc1Sc1ccccc1	none
Clc1c2c(nc3ccccc13)CCC2	none | GRK2 CP2 inactive | FAM quench SP inactive
Cc1ccc(Cn2c(=O)sc3ccccc3c2=O)cc1	none
CC(/C=N/NC(=O)c1nnn(-c2nonc2N)c1C(C)C)=C\c1ccccc1	none
O=C(CSc1nc2ccccc2[nH]1)Nc1ccc2c(c1)OCCO2	none | GRK2 CP2 inactive | FAM quench SP inactive
CN(C(=O)CN1C(=O)S/C(=C\c2ccccc2)C1=O)C1CCS(=O)(=O)C1 (stereo not drawn)	none
COCCNC(=O)c1c(N)n(-c2ccccc2)c2nc3ccccc3nc12	none | GRK2 inh confirm inactive | Aptamer quench SP inactive
Fc1ccccc1-n1cn[nH]c1=S	none
O=C(C1CC(=O)N(c2ccc(F)cc2)C1)N1CCC(c2nc3ccccc3[nH]2)CC1 (stereo not drawn)	none
COc1ccccc1CC(=O)N1CCCC(CCC(=O)NCc2ccccc2F)C1 (stereo not drawn)	none
CCn1cc(CNC(=O)C2C3CCC(C3)C2C(=O)O)cn1 (stereo not drawn)	none | GRK2 inh confirm inactive | Aptamer quench SP inactive
Cc1cccc(NC(=S)NC(NC(=O)c2ccco2)C(Cl)(Cl)Cl)c1 (stereo not drawn)	none
CCc1cc(CNC(=O)c2ccc(OC3CCN(C(C)=O)CC3)c(OC)c2)on1	none
CCc1ccc(/C([O-])=C(/C(=S)NCCN2CCOCC2)[n+]2ccccc2)cc1	GRK2 inh 72 | GRK2 inh confirm inactive | Aptamer quench SP inactive
COc1ccc(N(CC(=O)NCc2ccc3c(c2)OCO3)S(=O)(=O)c2c(C)nn(C)c2C)cc1	none
Cc1ccc(S(=O)(=O)N2CCOCC2)cc1NC(=O)COC(=O)c1ccc2c(c1)OCO2	GRK2 inh 100 | GRK2 inh confirm inactive | Aptamer quench SP inactive
CC(C)NC[C@H](O)COc1cccc2ccccc12	none | GRK2 inh confirm inactive | Aptamer quench SP inactive
